Where a chain is given by its changes, count along the chain named.

The first assay has as its target T1, SIX6 (Homo sapiens, UniProt O95475 114-200, T165G).
T1 sequence: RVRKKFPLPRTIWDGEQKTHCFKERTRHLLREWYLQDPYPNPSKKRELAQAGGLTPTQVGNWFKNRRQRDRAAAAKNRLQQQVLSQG
As to the kind of experiment: PBM; 200 nM protein, PBS. Conditions: dsDNA, one strand shown.
As for CCCCGCAG, the binding signal is 9.04 upbm affinity estimate (log intensity, higher = more binding, comparable within an allelic series).

For CAGTGGCC, the binding signal was 9.02 upbm affinity estimate (log intensity, higher = more binding, comparable within an allelic series).

Regarding AGGTGGGC, the binding signal is 8.98 upbm affinity estimate (log intensity, higher = more binding, comparable within an allelic series).

For AGCGGCGC, the binding signal is 8.81 upbm affinity estimate (log intensity, higher = more binding, comparable within an allelic series).

For the sequence AAGATATC, the binding signal is 11.1 upbm affinity estimate (log intensity, higher = more binding, comparable within an allelic series).

For GTATCAAA, the binding signal was 11.3 upbm affinity estimate (log intensity, higher = more binding, comparable within an allelic series).

As for TGTATCAA, the binding signal is 11.3 upbm affinity estimate (log intensity, higher = more binding, comparable within an allelic series).

As for CCGCCAGC, the binding signal is 9.05 upbm affinity estimate (log intensity, higher = more binding, comparable within an allelic series).

Take GCGCTGCC: the binding signal is 8.82 upbm affinity estimate (log intensity, higher = more binding, comparable within an allelic series).

With CGTATCAC, the binding signal is 11.3 upbm affinity estimate (log intensity, higher = more binding, comparable within an allelic series).

With CATGATCA, the binding signal is 10.4 upbm affinity estimate (log intensity, higher = more binding, comparable within an allelic series).

As to ATATACAC, the binding signal was 11.1 upbm affinity estimate (log intensity, higher = more binding, comparable within an allelic series).

Turning to CAGTATCA, the binding signal is 11.2 upbm affinity estimate (log intensity, higher = more binding, comparable within an allelic series).

As for AGTATCAC, the binding signal was 11.3 upbm affinity estimate (log intensity, higher = more binding, comparable within an allelic series).

Consider GCAGTGGC, for which the binding signal is 8.99 upbm affinity estimate (log intensity, higher = more binding, comparable within an allelic series).

For GATGATAC, the binding signal is 11.4 upbm affinity estimate (log intensity, higher = more binding, comparable within an allelic series).

On to GCCGCGGC, for which the binding signal was 9.01 upbm affinity estimate (log intensity, higher = more binding, comparable within an allelic series).

In the case of GATATCAC, the binding signal is 11.4 upbm affinity estimate (log intensity, higher = more binding, comparable within an allelic series).

GTGTATCA: the binding signal is 11.5 upbm affinity estimate (log intensity, higher = more binding, comparable within an allelic series).

As to AGCGGTGG, the binding signal is 8.94 upbm affinity estimate (log intensity, higher = more binding, comparable within an allelic series).

The next assay concerns the target T2, SIX6 (Homo sapiens, UniProt O95475 114-200, T139Q).
T2 sequence: T1 sequence with T26Q, G52T
As to the kind of experiment: PBM; 200 nM protein, PBS. Conditions: dsDNA, one strand shown.
Consider CGGTATCA, for which the binding signal is 11.4 upbm affinity estimate (log intensity, higher = more binding, comparable within an allelic series).

Consider AGCGGGCC, for which the binding signal is 9.03 upbm affinity estimate (log intensity, higher = more binding, comparable within an allelic series).

As for GGCCCCGA, the binding signal is 9.12 upbm affinity estimate (log intensity, higher = more binding, comparable within an allelic series).

In the case of GGCGACCC, the binding signal was 9.15 upbm affinity estimate (log intensity, higher = more binding, comparable within an allelic series).

For AGGGCCCG, the binding signal was 9.07 upbm affinity estimate (log intensity, higher = more binding, comparable within an allelic series).

For ACGGGCGG, the binding signal was 9.17 upbm affinity estimate (log intensity, higher = more binding, comparable within an allelic series).

With ATGATACC, the binding signal is 11.5 upbm affinity estimate (log intensity, higher = more binding, comparable within an allelic series).

Regarding TGATACCA, the binding signal was 11.3 upbm affinity estimate (log intensity, higher = more binding, comparable within an allelic series).

AGTATATC: the binding signal was 11 upbm affinity estimate (log intensity, higher = more binding, comparable within an allelic series).

With GCCAGTCC, the binding signal is 9.12 upbm affinity estimate (log intensity, higher = more binding, comparable within an allelic series).

As to ATATCCCC, the binding signal was 10.9 upbm affinity estimate (log intensity, higher = more binding, comparable within an allelic series).

CCAGTGCG: the binding signal was 9.15 upbm affinity estimate (log intensity, higher = more binding, comparable within an allelic series).

Take GGCGCCCA: the binding signal was 8.81 upbm affinity estimate (log intensity, higher = more binding, comparable within an allelic series).

Regarding ACCGCGCC, the binding signal was 8.95 upbm affinity estimate (log intensity, higher = more binding, comparable within an allelic series).

For the sequence GGCGGACC, the binding signal was 8.91 upbm affinity estimate (log intensity, higher = more binding, comparable within an allelic series).

For the sequence CGCAACCG, the binding signal is 9.31 upbm affinity estimate (log intensity, higher = more binding, comparable within an allelic series).

As to AGCTCCGC, the binding signal is 8.99 upbm affinity estimate (log intensity, higher = more binding, comparable within an allelic series).

Turning to AGTGTATC, the binding signal was 11.3 upbm affinity estimate (log intensity, higher = more binding, comparable within an allelic series).

In the case of GGCCGGAA, the binding signal is 9.04 upbm affinity estimate (log intensity, higher = more binding, comparable within an allelic series).

On to CGCAGCGC, for which the binding signal was 8.99 upbm affinity estimate (log intensity, higher = more binding, comparable within an allelic series).

In the case of CCCCGCAG, the binding signal is 8.99 upbm affinity estimate (log intensity, higher = more binding, comparable within an allelic series).

CAGTGGCC: the binding signal was 8.99 upbm affinity estimate (log intensity, higher = more binding, comparable within an allelic series).

For the sequence AGGTGGGC, the binding signal is 9.06 upbm affinity estimate (log intensity, higher = more binding, comparable within an allelic series).

For the sequence AGCGGCGC, the binding signal was 8.91 upbm affinity estimate (log intensity, higher = more binding, comparable within an allelic series).

In the case of AAGATATC, the binding signal was 11.1 upbm affinity estimate (log intensity, higher = more binding, comparable within an allelic series).

In the case of GTATCAAA, the binding signal is 11.2 upbm affinity estimate (log intensity, higher = more binding, comparable within an allelic series).

Take TGTATCAA: the binding signal was 11.2 upbm affinity estimate (log intensity, higher = more binding, comparable within an allelic series).

Turning to CCGCCAGC, the binding signal was 9.1 upbm affinity estimate (log intensity, higher = more binding, comparable within an allelic series).

With GCGCTGCC, the binding signal was 8.75 upbm affinity estimate (log intensity, higher = more binding, comparable within an allelic series).

As to CGTATCAC, the binding signal was 11.3 upbm affinity estimate (log intensity, higher = more binding, comparable within an allelic series).

As to CATGATCA, the binding signal is 10.6 upbm affinity estimate (log intensity, higher = more binding, comparable within an allelic series).

As to ATATACAC, the binding signal is 11 upbm affinity estimate (log intensity, higher = more binding, comparable within an allelic series).

Regarding CAGTATCA, the binding signal was 11 upbm affinity estimate (log intensity, higher = more binding, comparable within an allelic series).

Regarding AGTATCAC, the binding signal is 11.3 upbm affinity estimate (log intensity, higher = more binding, comparable within an allelic series).

On to GCAGTGGC, for which the binding signal was 8.93 upbm affinity estimate (log intensity, higher = more binding, comparable within an allelic series).

Take GATGATAC: the binding signal was 11.3 upbm affinity estimate (log intensity, higher = more binding, comparable within an allelic series).

On to GCCGCGGC, for which the binding signal is 9.14 upbm affinity estimate (log intensity, higher = more binding, comparable within an allelic series).

For GATATCAC, the binding signal was 11.2 upbm affinity estimate (log intensity, higher = more binding, comparable within an allelic series).

Take GTGTATCA: the binding signal is 11.4 upbm affinity estimate (log intensity, higher = more binding, comparable within an allelic series).

As to AGCGGTGG, the binding signal is 9.04 upbm affinity estimate (log intensity, higher = more binding, comparable within an allelic series).

A further assay deals with T3, SIX6 (Homo sapiens, UniProt O95475 114-200, T165A).
T3 sequence: T1 sequence with G52A
Nature of the assay: PBM; 200 nM protein, PBS. Conditions: dsDNA, one strand shown.
CGGTATCA: the binding signal is 11.3 upbm affinity estimate (log intensity, higher = more binding, comparable within an allelic series).

As for AGCGGGCC, the binding signal is 8.98 upbm affinity estimate (log intensity, higher = more binding, comparable within an allelic series).

Regarding GGCCCCGA, the binding signal was 8.81 upbm affinity estimate (log intensity, higher = more binding, comparable within an allelic series).

For the sequence GGCGACCC, the binding signal is 9.04 upbm affinity estimate (log intensity, higher = more binding, comparable within an allelic series).

For AGGGCCCG, the binding signal is 8.92 upbm affinity estimate (log intensity, higher = more binding, comparable within an allelic series).

Consider ACGGGCGG, for which the binding signal was 9.02 upbm affinity estimate (log intensity, higher = more binding, comparable within an allelic series).

On to ATGATACC, for which the binding signal is 11.6 upbm affinity estimate (log intensity, higher = more binding, comparable within an allelic series).

In the case of TGATACCA, the binding signal is 11.4 upbm affinity estimate (log intensity, higher = more binding, comparable within an allelic series).

As for AGTATATC, the binding signal is 10.8 upbm affinity estimate (log intensity, higher = more binding, comparable within an allelic series).

For GCCAGTCC, the binding signal was 8.81 upbm affinity estimate (log intensity, higher = more binding, comparable within an allelic series).

On to ATATCCCC, for which the binding signal was 10.8 upbm affinity estimate (log intensity, higher = more binding, comparable within an allelic series).

Consider CCAGTGCG, for which the binding signal was 9.01 upbm affinity estimate (log intensity, higher = more binding, comparable within an allelic series).

As to GGCGCCCA, the binding signal was 8.62 upbm affinity estimate (log intensity, higher = more binding, comparable within an allelic series).

Take ACCGCGCC: the binding signal is 8.82 upbm affinity estimate (log intensity, higher = more binding, comparable within an allelic series).

Take GGCGGACC: the binding signal was 8.99 upbm affinity estimate (log intensity, higher = more binding, comparable within an allelic series).

On to CGCAACCG, for which the binding signal was 9.14 upbm affinity estimate (log intensity, higher = more binding, comparable within an allelic series).

For the sequence AGCTCCGC, the binding signal is 8.94 upbm affinity estimate (log intensity, higher = more binding, comparable within an allelic series).

On to AGTGTATC, for which the binding signal was 11 upbm affinity estimate (log intensity, higher = more binding, comparable within an allelic series).

Consider GGCCGGAA, for which the binding signal was 8.94 upbm affinity estimate (log intensity, higher = more binding, comparable within an allelic series).

On to CGCAGCGC, for which the binding signal was 8.97 upbm affinity estimate (log intensity, higher = more binding, comparable within an allelic series).

In the case of CCCCGCAG, the binding signal is 8.96 upbm affinity estimate (log intensity, higher = more binding, comparable within an allelic series).

For the sequence CAGTGGCC, the binding signal is 8.94 upbm affinity estimate (log intensity, higher = more binding, comparable within an allelic series).

Turning to AGGTGGGC, the binding signal was 8.91 upbm affinity estimate (log intensity, higher = more binding, comparable within an allelic series).

Take AGCGGCGC: the binding signal was 8.86 upbm affinity estimate (log intensity, higher = more binding, comparable within an allelic series).

On to AAGATATC, for which the binding signal is 11 upbm affinity estimate (log intensity, higher = more binding, comparable within an allelic series).

As for GTATCAAA, the binding signal was 11.4 upbm affinity estimate (log intensity, higher = more binding, comparable within an allelic series).

In the case of TGTATCAA, the binding signal is 11.3 upbm affinity estimate (log intensity, higher = more binding, comparable within an allelic series).

As for CCGCCAGC, the binding signal is 9.05 upbm affinity estimate (log intensity, higher = more binding, comparable within an allelic series).

Regarding GCGCTGCC, the binding signal is 8.8 upbm affinity estimate (log intensity, higher = more binding, comparable within an allelic series).

For CGTATCAC, the binding signal was 11.2 upbm affinity estimate (log intensity, higher = more binding, comparable within an allelic series).

As for CATGATCA, the binding signal was 10.3 upbm affinity estimate (log intensity, higher = more binding, comparable within an allelic series).

ATATACAC: the binding signal is 10.9 upbm affinity estimate (log intensity, higher = more binding, comparable within an allelic series).

For CAGTATCA, the binding signal was 11.1 upbm affinity estimate (log intensity, higher = more binding, comparable within an allelic series).

For AGTATCAC, the binding signal was 11.3 upbm affinity estimate (log intensity, higher = more binding, comparable within an allelic series).

For the sequence GCAGTGGC, the binding signal was 8.93 upbm affinity estimate (log intensity, higher = more binding, comparable within an allelic series).

Take GATGATAC: the binding signal was 11.2 upbm affinity estimate (log intensity, higher = more binding, comparable within an allelic series).

For the sequence GCCGCGGC, the binding signal is 8.95 upbm affinity estimate (log intensity, higher = more binding, comparable within an allelic series).

Regarding GATATCAC, the binding signal was 11.2 upbm affinity estimate (log intensity, higher = more binding, comparable within an allelic series).

For GTGTATCA, the binding signal is 11.4 upbm affinity estimate (log intensity, higher = more binding, comparable within an allelic series).

AGCGGTGG: the binding signal was 8.98 upbm affinity estimate (log intensity, higher = more binding, comparable within an allelic series).

The values above are taken from article PMC11006913.
